Assay results from PubChem BioAssay AID1345085 (National Center for Advancing Translational Sciences (NCATS), 2018).
Inconclusive results are not listed. Calls of active or inactive are those of the source. Calls follow the shape of the dose curve; as a rule, active = well fitted cell-killing curve with a large enough effect; inconclusive = small, poorly fitted or top-dose-only effect, or effect the other way; inactive = no such curve, though single readings can be large or run the other way.

test system: SW626; experiment: Confirmatory qHTS for gynecologic anti-cancer compounds from libraries of approved drugs and bioactive compounds; conditions: gynecologic cancer cell panel viability, ATPlite luminescence, 48 h; series mostly up to 57.6 µM; activity change, negative = viability loss: at the top concentration; also: nearly all actives have a fitted effect of over 55% in size
In short: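 ATP-based luminescent viability (ATPlite) after 48 h drug treatment at 37 °C, 5% CO2, across 57.5 uM–0.977 nM in 1:3 steps. Cells seeded at 1,000 per well 16 h beforehand; IC50 values computed, HEK 293T as selectivity control.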
% is scaled to controls: 0 for no effect and ±100 for the full control effect; potency is read from the fitted curve at half-maximal effect.

Row | Compound | Potency | activity change, negative = viability loss
1 | Nc1ccccc1NC(=O)c1ccc(CNC(=O)OCc2cccnc2)cc1 | 3.06 µM (active) | –
2 | COc1cc2c(NC3CCN(C(C)C)CC3)nc(C3CCCCC3)nc2cc1OCCCN1CCCC1 | 10.9 µM (active) | –
3 | S=c1nc[nH]c2nc[nH]c12 | 6.85 µM (active) | –
4 | CN(C)c1ccc(-c2nc3ncc(Cl)c(N4CCN(CC(=O)Nc5nccs5)CC4)c3[nH]2)cc1 | – | -9.1% [at 19.5 µM] (inactive)
5 | CN[C@@H](C)C(=O)N[C@H]1CN(C(=O)CC(C)C)CC[C@H]2CC[C@@H](C(=O)NC(c3ccccc3)c3ccccc3)N2C1=O | – | -11.7% (inactive)
6 | CC(C)(C(=O)NCC(F)(F)C(F)(F)F)C(=O)NC1C(=O)Nc2ccccc2-c2ccccc21 (stereo not given) | – | -11% (inactive)
7 | CC[C@@]1(O)C(=O)OCc2c1cc1n(c2=O)Cc2cc3cc(O)ccc3nc2-1 | 0.217 µM (active) | –
8 | CN(C)C1CCN(C(=O)c2ccc(NC(=O)Nc3nc(N4CCOCC4)nc(N4CCOCC4)n3)cc2)CC1 | 0.685 µM (active) | –
9 | Nc1ccccc1NC(=O)c1ccc(CNc2nccc(-c3cccnc3)n2)cc1 | 0.685 µM (active) | –
10 | CNC1CCC(N(Cc2cccc(-c3ccncc3)c2)C(=O)c2sc3ccccc3c2Cl)CC1 (stereo not given) | 30.6 µM (active) | –
11 | N#CC1(c2cccc(C(=O)Nc3cc(Oc4ccc5nc(NC(=O)C6CC6)sc5n4)ccc3F)c2Cl)CC1 | 4.85 µM (active) | –
12 | COc1ccc2c(c1)c(CC(=O)O)c(C)n2C(=O)c1ccc(Cl)cc1 | – | 1.53% (inactive)
13 | C=CC(=O)Nc1cccc(Oc2nc(Nc3ccc(N4CCN(C)CC4)cc3)ncc2Cl)c1 | 24.3 µM (active) | –
14 | CCc1nc(C(N)=O)c(Nc2ccc(N3CCC(N4CCN(C)CC4)CC3)c(OC)c2)nc1NC1CCOCC1 | 3.78 µM (active) | –
15 | CCCCN(CCCC)C(=O)CN1C[C@H](c2ccc3c(c2)OCO3)[C@@H](C(=O)O)[C@@H]1c1ccc(OC)cc1 | – | -13% (inactive)
16 | CC(C)n1nc(-c2cc3cc(O)ccc3[nH]2)c2c(N)ncnc21 | 7.69 µM (active) | –
17 | Cc1cnc(Nc2cccc(CN3CCOCC3)c2)nc1Nc1cccc(S(=O)(=O)NC(C)(C)C)c1 | 24.3 µM (active) | –
18 | O=C(CCCCCCNC(=O)c1cnc(N(c2ccccc2)c2ccccc2)nc1)NO | 7.69 µM (active) | –
19 | COc1cc(Nc2c(C#N)cnc3cc(OCCCN4CCN(C)CC4)c(OC)cc23)c(Cl)cc1Cl | 19.3 µM (active) | –
20 | O=C1c2c(O)ccc(O)c2C(=O)c2c(NCCNCCO)ccc(NCCNCCO)c21 | 6.85 µM (active) | –
21 | O=C(CCCCCCC(=O)Nc1ccccc1)NO | 2.17 µM (active) | –
22 | Cc1cnc(CNC(=O)c2c(=O)c3ccc(N4CCCN(C)CC4)nc3n3c2sc2ccccc23)cn1 | – | -6.28% [at 10.7 µM] (inactive)
23 | COC(C)(C)CCn1nc(Nc2c(C)cccc2C)c2cnc(Nc3ccc(OCCN4CCCC4)c(F)c3)nc21 | 19.3 µM (active) | –
24 | NC(=O)c1cnc(-c2ccc(C3(N)CCC3)cc2)c(-c2ccccc2)c1 | 24.3 µM (active) | –
25 | Cc1cc(C(=O)N2CCN(c3cccc(Cl)c3)CC2)n(-c2ccccc2)n1 | – | 2.43% (inactive)
26 | CC[C@H](CC#N)OC(=O)N[C@@H](C)c1cccc(NC(=O)Nc2ccc(-c3cnco3)c(OC)c2)c1 | – | -9.55% (inactive)
27 | CCC1C(=O)N(C)c2cnc(Nc3ccc(C(=O)NC4CCN(C)CC4)cc3OC)nc2N1C1CCCC1 (stereo not given) | 2.43 µM (active) | –
28 | CS(=O)(=O)c1ccc(C(=O)Nc2ccc(Cl)c(-c3ccccn3)c2)c(Cl)c1 | – | 11.7% (inactive)
29 | C[C@]12CCC(=O)C=C1CC[C@@H]1[C@@H]2[C@@H](O)C[C@@]2(C)[C@H]1CC[C@]2(O)C(=O)CO | – | -4.48% (inactive)
30 | COc1cc(-c2nn(C3CCC(N4CCN(C(C)=O)CC4)CC3)c3ncnc(N)c23)ccc1NC(=O)c1cc2ccccc2n1C (stereo not given) | 27.3 µM (active) | –
